# Measured values as given in PubChem BioAssay (NCATS).
# Inconclusive results are not listed. A call without a number means that no potency is given here. Calls of active or inactive are those of the source. The call rests on the fitted dose curve; in most records, active means well fitted curve in the direction sought with a large enough effect; inconclusive means small, poorly fitted or top-dose-only effect, or another doubt; inactive means no such curve, though single readings can be large; an effect the other way counts as inactive or inconclusive.
# Biological target: Calcium and integrin-binding protein 1 (Homo sapiens) (UniProt Q99828)
# Experiment: Validation qHTS for Identification of Calcium Integrin Binding protein 1 (CIB1) Competitor (AID 1508618)
# Conditions: CIB1-GST / FITC-alphaIIb peptide fluorescence polarization; series mostly up to 114 µM
# Outline: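 CIB1-GST (1 uM final) in 5 mM HEPES pH 7.4, 125 mM NaCl, 5 mM CaCl2, 0.01% Tween20 was preincubated 15 min at room temperature with compound (up to 114 uM), then FITC-alphaIIb peptide (100 nM) added for 15 min; fluorescence polarization read.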
# Sequence of Calcium and integrin-binding protein 1 (Homo sapiens) (Q99828 whole entry, looked up): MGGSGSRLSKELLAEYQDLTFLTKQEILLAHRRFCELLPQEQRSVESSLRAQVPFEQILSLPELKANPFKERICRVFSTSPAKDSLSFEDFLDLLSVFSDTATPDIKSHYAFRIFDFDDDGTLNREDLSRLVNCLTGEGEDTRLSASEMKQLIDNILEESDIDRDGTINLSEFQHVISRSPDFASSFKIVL
row,SMILES,outcome
1,CC(C)NC[C@H](O)c1ccc(O)c(O)c1,inactive
2,CNCC(O)c1ccc(O)c(O)c1 (configuration not stated),inactive
3,CN1CCC[C@@H]1Cc1c[nH]c2ccc(CCS(=O)(=O)c3ccccc3)cc12,inactive
4,C[C@H](NC(CCc1ccccc1)C(=O)O)C(=O)N1CCC[C@H]1C(=O)O (some centres not stated),inactive
5,CNCCCC1c2ccccc2C=Cc2ccccc21,inactive
6,O=C1NC(=O)[C@@]2(CCOc3ccc(F)cc32)N1,inactive
7,CC(=O)c1ccc2c(c1)N(CCCN(C)C)c1ccccc1S2,inactive
8,CN(C)CCCN1c2ccccc2Sc2ccc(Cl)cc21,inactive
9,CCCCN(CCCC)CC(O)c1cc(Cl)cc2c1-c1ccc(Cl)cc1/C2=C/c1ccc(Cl)cc1 (configuration not stated),inactive
10,CN1CCN(C2Cc3ccccc3Sc3ccc(Cl)cc32)CC1 (configuration not stated),inactive
11,CC(C)c1c(C(=O)Nc2ccccc2)c(-c2ccccc2)c(-c2ccc(F)cc2)n1CC[C@@H](O)C[C@@H](O)CC(=O)O,inactive
12,C[C@H]1O[C@@H](n2cc(F)c(=O)[nH]c2=O)[C@H](O)[C@@H]1O,inactive
13,NC1[C@H]2CN(c3nc4c(cc3F)c(=O)c(C(=O)O)cn4-c3ccc(F)cc3F)C[C@@H]12 (some centres not stated),inactive
14,CCN(CC)CCNC(=O)c1c(C)[nH]c(/C=C2\C(=O)Nc3ccc(F)cc32)c1C,inactive
15,Cc1cc(N)c2ccccc2[n+]1CCCCCCCCCC[n+]1c(C)cc(N)c2ccccc21,inactive
16,CSc1ccc2c(c1)N(CCC1CCCCN1C)c1ccccc1S2 (configuration not stated),inactive

# Biological target: Calcium and integrin-binding protein 1 (Homo sapiens) (UniProt Q99828)
# Experiment: Primary qHTS for Identification of Calcium Integrin Binding Protein 1 (CIB1) Competitor (AID 1508620);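 further: GST tagged CIB1 binding a fluorescein labelled alphaIIb integrin peptide tracer; top concentration of the series differs between compounds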
# Conditions: CIB1-GST / FITC-alphaIIb peptide fluorescence polarization; series mostly up to 114 µM
# Outline: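 Fluorescence polarization competition: CIB1-GST (1 uM final) preincubated with compound 15 min at room temperature, then FITC-labeled alphaIIb peptide (100 nM final) added for another 15 min. Polarization read at Ex 480/Em 540.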
row,SMILES,outcome
1,CN1CCC[C@@H]1Cc1c[nH]c2ccc(CCS(=O)(=O)c3ccccc3)cc12,inactive
2,CSc1ccc2c(c1)C(N1CCN(C)CC1)Cc1ccccc1S2 (configuration not stated),inactive
3,C[C@H](NC(CCc1ccccc1)C(=O)O)C(=O)N1CCC[C@H]1C(=O)O (some centres not stated),inactive
4,CNCCCC1c2ccccc2C=Cc2ccccc21,inactive
5,O=C1NC(=O)[C@@]2(CCOc3ccc(F)cc32)N1,inactive
6,CC(=O)c1ccc2c(c1)N(CCCN(C)C)c1ccccc1S2,inactive
7,Cn1c(=O)c2c(ncn2CC2OCCO2)n(C)c1=O,inactive
8,CN1CCN(C2Cc3ccccc3Sc3ccc(Cl)cc32)CC1 (configuration not stated),inactive
9,CCCCc1ncc(/C=C(\Cc2cccs2)C(=O)O)n1Cc1ccc(C(=O)O)cc1,inactive
10,C[C@H]1O[C@@H](n2cc(F)c(=O)[nH]c2=O)[C@H](O)[C@@H]1O,inactive
11,CCCCCCCCCCCCCCCC(=O)NCCO,inactive
12,NC1[C@H]2CN(c3nc4c(cc3F)c(=O)c(C(=O)O)cn4-c3ccc(F)cc3F)C[C@@H]12 (some centres not stated),inactive
13,OC[C@H]1O[C@@H](O[C@@H]2[C@@H](CO)O[C@](O)(CO)[C@H]2O)[C@H](O)[C@@H](O)[C@H]1O,inactive
14,NC1CCN(c2cccc(Cl)n2)CC1,inactive
15,Cc1cc(N)c2ccccc2[n+]1CCCCCCCCCC[n+]1c(C)cc(N)c2ccccc21,inactive
16,CSc1ccc2c(c1)N(CCC1CCCCN1C)c1ccccc1S2 (configuration not stated),inactive

# Test system: not listed separately
# Experiment: Counterscreen qHTS for small molecule stabilizers of the endoplasmic reticulum resident proteome: GLuc-NoTag assay (AID 1508627); further: potency means the concentration at half of the fitted maximal effect
# Conditions: Gaussia luciferase NoTag secretion counterscreen, luminescence, thapsigargin 100 nM for final 4 h; series mostly up to 76.4 µM
# Outline: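 SH-SY5Y cells stably expressing constitutively secreted GLuc (no SERCaMP tag) were pre-incubated 5 h, treated with compound for 19 h, then 100 nM thapsigargin for 4 h at 37C; medium GLuc read by coelenterazine luminescence.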
row,SMILES,Potency
1,CC(=O)c1ccc2c(c1)N(CCCN(C)C)c1ccccc1S2,inactive
2,CNCCC(Oc1ccc(C(F)(F)F)cc1)c1ccccc1 (configuration not stated),44.7 µM (active)
3,CCCCCCCCCCCCCCCC(=O)NCCO,inactive
4,NC1[C@H]2CN(c3nc4c(cc3F)c(=O)c(C(=O)O)cn4-c3ccc(F)cc3F)C[C@@H]12 (some centres not stated),inactive
5,CN(C)CCCN1c2ccccc2CCc2ccccc21,inactive
6,CSc1ccc2c(c1)N(CCC1CCCCN1C)c1ccccc1S2 (configuration not stated),50.1 µM (active)

# Test system: not listed separately
# Experiment: Confirmatory qHTS for small molecule stabilizers of the endoplasmic reticulum resident proteome: Secreted ER Calcium Modulated Protein (SERCaMP) assay (AID 1508628); further: nearly all actives have a fitted effect of over 40% in size; further: potency means the concentration at half of the fitted maximal effect
# Conditions: SERCaMP secreted luciferase ER calcium/proteostasis reporter; series mostly up to 76.3 µM
# Outline: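 We seeded SH-SY5Y-GLuc-SERCaMP cells, added compounds (three concentrations in the primary run, eleven up to 76.6 uM in confirmation), incubated 16 h, depleted ER calcium with thapsigargin, and read luciferase 4 h later.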
row,SMILES,Potency
1,CNCCCC1c2ccccc2C=Cc2ccccc21,inactive
2,CC(=O)c1ccc2c(c1)N(CCCN(C)C)c1ccccc1S2,25.1 µM (active)
3,CN1CCN(C2Cc3ccccc3Sc3ccc(Cl)cc32)CC1 (configuration not stated),17.8 µM (active)
4,CNCCC(Oc1ccc(C(F)(F)F)cc1)c1ccccc1 (configuration not stated),inactive
